Screening results deposited in PubChem by National Center for Advancing Translational Sciences (NCATS).
ATXN2 expr inh = Primary qHTS for Inhibitors of ATXN expression; HEK-293 ATXN2-luciferase reporter, luminescence, 24 h; Potency, µM (doses to about 57 µM), inactives show at the highest dose activity change, negative = inhibition, hits mostly inhibitors; 0.72% of 360,000 active; AID 1745845, 2022; further: on the % scale 0 is the no-effect control and ±100 the full control effect; nearly all actives have a fitted effect of over 55% in size
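ATXN2-luciferase reporter cells (luciferase flanked by upstream and downstream ATXN2 gene portions) were treated 24 h at 37 °C with compounds at up to 57 uM. SteadyGlo luminescence gave expression; GF-AFC fluorescence gave viability.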
S2 tox = Viability Counterscreen for Primary qHTS for Inhibitors of ATXN expression; S2 cells (HEK-293 line with an ATXN2-luciferase reporter) viability, CellTiter-Fluor protease fluorescence, 24 h; Potency, µM (highest dose often 56.7 µM), actives largely listed as cytotoxic; 0.49% of 400,000 active; AID 651635, 2014; further: nearly all actives have a fitted effect of over 40% in size
Nrf2 block = Nrf2 qHTS screen for inhibitors; A549 ARE-Fluc reporter, luciferase luminescence, 18-24 h; Potency, µM (highest dose often 46 µM), for inactives: top-dose activity change, negative = inhibition, actives largely listed as inhibitors; 2.1% of 360,000 active; further: on the % scale 0 is the no-effect control and ±100 the full control effect; nearly all actives have a fitted effect of over 60% in size
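A549 ARE_Fluc cells (5000/well, 5% FBS OPTI-MEM) pre-incubated 2 h, then treated with compounds 18-24 h at 37C/5% CO2 in concentration-response. CellTiter-Fluor viability read first; BugLite luciferase luminescence after 15 min at room temperature gives Nrf2 activity.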
TGFb SMAD3 inh = qHTS for Inhibitors of TGF-b | HepG2 CAGA-GFP TGF-b/SMAD3 reporter, GFP fluorescence, 18 h; TGF-beta stimulated, 500 pg/mL final | Potency, µM (highest dose often 46.1 µM), inactives show at the highest dose activity, negative = inhibition, usual class: inhibitors | 1.2% of 410,000 active | AID 588855, 2011; further: on the % scale 0 is the no-effect control and ±100 the full control effect; nearly all actives have a fitted effect of over 65% in size
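Read-out: total well GFP (ex488/em500-530) summed from mean per-cell fluorescence. Cells: HEPG2 CAGA-GFP, 1% FBS DMEM, 18 h at 37 degrees C with 500 pg/mL final TGF-beta. Unstimulated wells served as the full-inhibition control; stimulated DMSO wells = 0%.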
A549 tox = Nrf2 qHTS screen for inhibitors: counterscreen for cytotoxicity. A549 ARE-Fluc cells, CellTiter-Fluor viability, 18-24 h. Potency, µM (series often up to 46 µM), inactives show at the top dose activity change, negative = cytotoxicity, actives largely listed as inhibitors. 0.16% of 390,000 active. AID 504648, 2011; further: on the % scale 0 is the no-effect control and ±100 the full control effect
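Cytotoxicity counterscreen: CellTiter-Fluor fluorescence was measured in A549 ARE_Fluc cells after 18-24 h of compound exposure in a concentration series. The subsequent BugLite luminescent read reports ARE-luciferase activity.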
HepG2 tox = qHTS for Inhibitors of TGF-b: Cytotox Counterscreen; Potency, µM (top dose mostly 46.1 µM), for the others: at the highest dose activity change, negative = cytotoxicity, actives largely listed as cytotoxic; HepG2 CAGA-GFP viability, ATP luminescence, 18 h; AID 588856, 2011; 0.76% of 410,000 active
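HepG2 CAGA-GFP cells (1000/well, DMEM with 1% FBS) received compound, then TGF-beta at 500 pg/mL final, and were incubated 18 hours at 37 degrees C. Viability was read by CellTiter-Glo luminescence. Media-only wells were set as complete cell-killing and DMSO as no toxicity.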
The depositor's hits bear a star; i = inactive; ? = inconclusive; · = no result given; ! = repeats disagree. Hits are enriched below; roughly 3.8% of the tested compounds scored in any of these assays. The call rests on the fitted dose curve; in most records, active means well fitted curve in the direction sought with a large enough effect; inconclusive means small, poorly fitted or top-dose-only effect, or another doubt; inactive means no such curve, though single readings can be large; an effect the other way counts as inactive or inconclusive. Potency means the concentration at half of the fitted maximal effect.

SMILES	ATXN2 expr inh	S2 tox	Nrf2 block	TGFb SMAD3 inh	A549 tox	HepG2 tox
OC[C@@H]1CN(Cc2ccc(Cl)cc2)C[C@H](n2cnc3c(NC4CC4)ncnc32)O1	8%	i	·	-7%	·	-3%
Cc1ccn2c(Nc3ccccc3C)c(-c3ccccn3)nc2c1	4µM*	·	?	13µM*	?	16µM*!
N#Cc1c(NC(=O)CSc2nc(N)cc(=O)[nH]2)sc2c1CCCC2	-14%	i	15µM*	-10%	-22%	-6%
CC(C)C[C@H]1CN=C(Nc2ccccc2)N1CC1CCC(C(C)(C)C)CC1 (stereo partly specified)	?	22µM*	13%	?	-19%	-109%
CC(C)(C)OC(=O)N[C@@H](Cc1ccccc1)c1nnc(S(=O)(=O)Cc2cccc(F)c2)o1	?	·	?	11µM*	?	-102%
COCCNC(=S)N(CCc1c(C)[nH]c2ccc(C)cc12)Cc1cc(OC)c(OC)c(OC)c1	-12%	?	-9%	-22%	-17%	-1%
O=C(NC1CC1)c1[nH]c(C(F)(F)F)nc1-c1ccccc1	0%	i	·	-5%	·	-3%
COc1ccc(NC(=O)CN2C(=O)COc3ccc(S(=O)(=O)NC4CCCC4)cc32)cc1OC	6%	i	16%	-32%	2%	-11%
CCCCCCc1cc2cc(S(=O)(=O)c3ccc(Cl)cc3)c(=O)oc2cc1O	?	·	?	11µM*	2%	-59%
O=C(NCc1ccco1)c1ccc(Cl)c(S(=O)(=O)N2CCc3ccccc32)c1	-18%	i	23µM*	?	2%	-25%
COc1cc(/C=C(\C#N)C(=O)NCC2CCCO2)ccc1OCC(N)=O (stereo unspecified)	-12%	i	14%	-3%	5%	10µM*
CCCNC(=S)Nc1ccc(Cl)cc1C	3%	i	0%	-16%	-2%	3%
Cc1ccc2oc3nc(C)c(C(=O)O)cc3c(=O)c2c1	11%	i	?	?	-1%	11µM*
COc1cccc(-c2nc(CS(=O)(=O)CC(=O)N3CCOCC3)c(C)o2)c1	-5%	i	-19%	6%	-1%	0%
CCOC(=O)c1cc(-c2cccnc2)nn1-c1ccccc1	-9%	i	12µM*	-8%	2%	-14%
Cn1c(=O)c2[nH]c(CCCCCc3nc4ccccc4[nH]3)nc2n(C)c1=O	1%	i	0%	-5%	3%	8%
Cn1c(=O)c2[nH]c(Cc3cccc(O)c3)nc2n(C)c1=O	-30%	i	-21%	0%	1%	2%
O=C(O)c1ccccc1Nc1ccc([N+](=O)[O-])c2nonc12	43%	?	-21%	14%	18µM*	-9%
O=C(CCN1C(=O)/C(=C/c2ccccc2F)SC1=S)NCCCN1CCOCC1	77%	?	?	-19%	?	-29%
Cc1cc2c(s1)c1cnn(Cc3ccc(OC(F)F)cc3)c(=O)c1n2C	·	·	-9%	·	-5%	·
C#CCOCCOCCOCCNc1nc(N2CCN(C(=O)CCCCCCCCCCNC(=O)Cn3cc(C[C@@H](C)O)nn3)CC2)nc(N2CCN(C(=O)CCCCCCCCCCNC(=O)[C@H](CCCCN)n3cc(C[C@@H](C)CC)nn3)CC2)n1	25µM*	20µM*	?	?	?	13µM*
Cc1cc(NC(=O)CC2CCCC2)n(-c2nc3ccccc3[nH]2)n1	-30%	?	26µM*	-15%	?	-36%
COc1cc(C(=O)Nc2nc(-c3ccc(Cl)cc3)c(C)s2)ccc1OCC(=O)Nc1ccc(F)cc1	?	·	21µM*	?	?	-53%
CCCCC/C=C\C/C=C\CCCCCCCC(=O)NC(C)c1ccccc1 (stereo unspecified)	-11%	i	·	·	·	·
